A selection: hits, their analogues and other compounds. The true share with any hit is near 6.8%.
Pf Dd2 inh – P. falciparum Dd2 growth inhibition. SYBR Green, 72 h; active compounds read low. activity change, % at 10 µM. 2.3% of 94,000 active. AID 1159554; in the data active = activity change below about -80%; inconclusive = no clear call, values can overlap the other calls
C diff growth – C. difficile growth inhibition. growth activity, negative = inhibition, % at 16 µg/mL (by protocol). 0.25% of 86,000 active. AID 1259249. Clostridium difficile clinical isolate growth, OD600, 24 h; active compounds read low;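 active = mean growth activity at or below -80% and every replicate also at or below -80%; inconclusive = mean at or below -80% but some replicate above -80%; inactive = mean growth activity above -80%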;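 note: 0% = DMSO wells and -100% = levofloxacin 16 µg/mL wells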
T cruzi growth-1 – inhibitors of T. cruzi proliferation. T. cruzi beta-gal in NIH3T3, GalScreen luminescence, 90 h. inhibition, % at 8.34 µM. 5.9% of 77,000 active. AID 624255;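 active = mean inhibition above about 93%, with at least 55% of replicates each passing it, limit read from the data, passing the limit was not always enough; inconclusive = only one of those two conditions holds; inactive = neither condition holds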
T cruzi growth-2 – Trypanosoma cruzi proliferation inhibition; AID 651739; 72% of 5,600 active; T. cruzi beta-gal in NIH3T3, GalScreen luminescence, 90 h; shares compounds with T cruzi growth-1; inhibition, % at 8.35 µM;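 active = mean replicate inhibition above about 95% and at least 55% of replicates individually reaching it, limit read from the data; inconclusive = only one of the two criteria is met; inactive = neither criterion is met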
T cruzi growth-3 – Trypanosoma cruzi proliferation inhibition | shares compounds with T cruzi growth-1 | T. cruzi beta-gal in NIH3T3, GalScreen luminescence, 90 h | inhibition, % at 2.09 µM | 21% of 5,600 active | AID 651740;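 active = mean inhibition above about 95%, with at least 55% of replicates also reaching it, limit read from the data; inconclusive = meets just one of the two conditions; inactive = meets neither condition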;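 note: plate controls were neutral control median for no effect and positive control median for full effect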
NIH3T3 tox – cytotoxicity in mouse NIH/3T3 fibroblasts; shares compounds with T cruzi growth-1; NIH/3T3 viability, CellTiter-Glo ATP luminescence, 90 h; cytotoxicity (signal decrease), % at 8.35 µM; 14% of 5,600 active; AID 651742;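 active = mean signal decrease across replicates above about 35% based on untreated-well scatter, with enough replicates individually passing, limit read from the data; inconclusive = no rule stated though some were filed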;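 note: 0% = median of neutral control wells and 100% = median of positive control wells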
NIH3T3 tox 2 – kills mouse NIH/3T3 fibroblasts | shares compounds with T cruzi growth-1 | NIH/3T3 viability, CellTiter-Glo ATP luminescence, 90 h | inhibition, % at 24.9 µM | 56% of 5,600 active;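 active = mean loss of cell viability signal at or above a set limit, and enough replicates individually reaching it; inconclusive = meets only the mean limit or only the replicate share; inactive = meets neither condition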;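 note: 0% = median of neutral control wells and 100% = median of positive control wells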
Starred values were filed as active, the others as inactive.

How did CCCC(O)C#Cc1cnc2c(c1)C(=O)N([C@H](C)CO)C[C@H](C)[C@H](CN(C)C(=O)Nc1c(C)noc1C)O2 (some centres undefined) do in these assays?
Pf Dd2 inh: 38; C diff growth: -4; T cruzi growth-1: 19

How did CN1C(=O)c2cc(NC(=O)c3ccc(C(F)(F)F)cc3)ccc2OC[C@H]2O[C@H](CC(=O)NC3Cc4ccccc4C3)CC[C@H]21 do in these assays?
Pf Dd2 inh: -27; T cruzi growth-1: 77

How did CN1c2ccc(C3=CCCCC3)cc2[C@@H]2[C@@H](CCN2S(=O)(=O)c2ccccc2)[C@@H]1CO do in these assays?
Pf Dd2 inh: -17; C diff growth: 6; T cruzi growth-1: 105*; T cruzi growth-2: 96*; T cruzi growth-3: 106*; NIH3T3 tox: 33; NIH3T3 tox 2: 78*

What do the screens show for `CO[C@H]1CN(C)C(=O)c2ccc(NS(C)(=O)=O)cc2OC[C@@H](C)N(Cc2ccccn2)C[C@@H]1C`?
Pf Dd2 inh: -9; C diff growth: -1; T cruzi growth-1: 4

What do the screens show for `C[C@H](CO)N1C[C@H](C)[C@H](CN(C)Cc2ccc3c(c2)OCO3)Oc2cc(C#CCN(C)C)ccc2S1(=O)=O`?
Pf Dd2 inh: inconclusive; C diff growth: 8; T cruzi growth-1: 76

Results for O=C(Nc1ccc2c(c1)[C@@H]1C[C@H](CC(=O)N3CCOCC3)O[C@H](CO)[C@@H]1O2)C1CCC1 ?
Pf Dd2 inh: 12; C diff growth: 1; T cruzi growth-1: 14

Results for C[C@H](CO)N1C[C@H](C)[C@H](CN(C)C(=O)NC2CCCCC2)OCCCC[C@H](C)Oc2ccc(NS(=O)(=O)c3cccs3)cc2C1=O ?
Pf Dd2 inh: -36; C diff growth: 8; T cruzi growth-1: 49

What do the screens show for `CCC(=O)NC[C@@H]1[C@@H](c2ccc(C3=CCCC3)cc2)[C@H](CO)N1C(C)=O`?
Pf Dd2 inh: -36; C diff growth: 8; T cruzi growth-1: 94

What do the screens show for `O=C(C[C@H]1CC[C@@H]2[C@H](COC[C@H](O)CN2Cc2ccc3c(c2)OCO3)O1)Nc1ccc(-c2ccccc2)cc1`?
Pf Dd2 inh: -14; C diff growth: 81; T cruzi growth-1: 112*; T cruzi growth-2: 106*; T cruzi growth-3: 35; NIH3T3 tox: 5; NIH3T3 tox 2: 50*

What do the screens show for `C[C@H]1CN([C@@H](C)CO)C(=O)c2cc(Br)cnc2O[C@@H]1CN(C)C(=O)Nc1ccc(C(F)(F)F)cc1`?
Pf Dd2 inh: -9; C diff growth: 0; T cruzi growth-1: 102*; T cruzi growth-2: 108*; T cruzi growth-3: 59; NIH3T3 tox: -10; NIH3T3 tox 2: 54*

How did O=C(NCC[C@@H]1CC[C@@H](NC(=O)C2CCCCC2)[C@H](CO)O1)c1cnccn1 do in these assays?
Pf Dd2 inh: 2; C diff growth: 0

Results for COc1ccc(NC(=O)Nc2ccc3c(c2)C(=O)N(C)C[C@@H](OC)[C@H](C)CN[C@@H](C)CO3)cc1 ?
Pf Dd2 inh: -2; C diff growth: -1; T cruzi growth-1: -12

Results for COc1cccc(-c2ccc3c(c2)O[C@H](CN(C)C(=O)C2CCCCC2)[C@@H](C)CN([C@H](C)CO)S3(=O)=O)c1 ?
Pf Dd2 inh: -64; C diff growth: 3; T cruzi growth-1: 99*; T cruzi growth-2: 101*; T cruzi growth-3: 78; NIH3T3 tox: 28; NIH3T3 tox 2: 43*

Results for O=C(c1cnccn1)N1CC[C@@H]2[C@H]1c1cc(C#Cc3cccnc3)ccc1N[C@@H]2CO ?
Pf Dd2 inh: 11; C diff growth: -5; T cruzi growth-1: 26

What do the screens show for `O=C(c1ccc(F)cc1)N1CCCCN2[C@H](CO)[C@@H](c3ccc(/C=C/c4ccccc4)cc3)[C@H]2C1`?
Pf Dd2 inh: -23; C diff growth: 48; T cruzi growth-1: 108*; T cruzi growth-2: 103*; T cruzi growth-3: 78; NIH3T3 tox: 21; NIH3T3 tox 2: 104*

What do the screens show for `C[C@H]1CN([C@@H](C)CO)S(=O)(=O)c2ccc(C3=CCCCC3)cc2O[C@@H]1CN(C)C(=O)Cc1cccnc1`?
Pf Dd2 inh: -32; C diff growth: -8; T cruzi growth-1: 86

Results for O=C(C1CCCC1)N1CCCCN2[C@@H](CO)[C@@H](c3ccc(-c4ccncc4)cc3)[C@@H]2C1 ?
Pf Dd2 inh: 12; C diff growth: -7; T cruzi growth-1: 49

What do the screens show for `CC(C)CC#Cc1ccc2c(c1)O[C@@H](CN(C)Cc1ccc3c(c1)OCO3)[C@H](C)CN([C@H](C)CO)S2(=O)=O`?
Pf Dd2 inh: -73; C diff growth: 26; T cruzi growth-1: 61

Results for CN(C)C(=O)c1ccc(-c2ccc3c(c2)[C@H]2[C@H](CCN2S(=O)(=O)c2cn(C)cn2)[C@@H](CO)N3)cc1 ?
Pf Dd2 inh: -44; C diff growth: -3; T cruzi growth-1: 71

What do the screens show for `C[C@H]1CN([C@@H](C)CO)C(=O)c2cc(NC(=O)Nc3cccc4ccccc34)ccc2O[C@@H]1CN(C)C(=O)Nc1cccc2ccccc12`?
Pf Dd2 inh: -24; C diff growth: 1; T cruzi growth-1: 29

Results for C[C@H](CO)N1C[C@H](C)[C@@H](CN(C)CC2CC2)OCCCC[C@H](C)Oc2ccc(NC(=O)c3ccccc3)cc2C1=O ?
Pf Dd2 inh: -35; C diff growth: -1; T cruzi growth-1: 66

How did COc1ccc(NC(=O)Nc2ccc3c(c2)C(=O)N([C@H](C)CO)C[C@@H](C)[C@@H](CN(C)Cc2ccc4c(c2)OCO4)OCCCC[C@@H](C)O3)cc1 do in these assays?
Pf Dd2 inh: -78; C diff growth: 1; T cruzi growth-1: 124*; T cruzi growth-2: 100*; T cruzi growth-3: 82; NIH3T3 tox: 17; NIH3T3 tox 2: 37*

Results for N#C[C@H]1[C@@H](c2ccc(C#CC3CC3)cc2)[C@@H](CO)N1S(=O)(=O)c1ccccc1 ?
Pf Dd2 inh: -13; C diff growth: 6; T cruzi growth-1: 96*; T cruzi growth-2: 107*; T cruzi growth-3: 63; NIH3T3 tox: -7; NIH3T3 tox 2: 36*

How did CO[C@H]1CC[C@@H]2CCN(C)C(=O)[C@H](C)N(C)C(=O)c3cccc(C#N)c3OC[C@H]1O2 do in these assays?
C diff growth: -1; T cruzi growth-1: -6

How did O=C(CC(F)(F)F)N1C[C@@H]2[C@H](c3ccccc31)[C@@H](CO)N2C(=O)C1CCCCC1 do in these assays?
Pf Dd2 inh: 8; C diff growth: 7; T cruzi growth-1: 30

How did C[C@@H]1CCCCO[C@H](CN(C)C(=O)Cc2ccccc2)[C@H](C)CN([C@@H](C)CO)C(=O)c2cc(NS(=O)(=O)c3ccccc3)ccc2O1 do in these assays?
Pf Dd2 inh: -31

Screening results deposited in PubChem BioAssay by Broad Institute.
